Where “and” joins values, the source holds several entries; their conditions need not be identical. Identical values can stand only once. In all, about 5,500 compounds went through this assay and about 2,000 (36%) were called active. About 18% were inconclusive and are not listed. No stated cut-off is given here; in the data, active means normalized growth mostly below about 0.91 (no sharp cut-off); inconclusive means no clear call, values can overlap the other calls; inactive means mostly above about 0.92. This is one part of the list.
Assay: chemical genetic growth profiling, strain panel (AID 1159580);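 further: tested at 20 µM; growth read once vehicle control cultures reached saturation at 30 °C; 1 = growth at the plate median or of vehicle wells; lower values mean less growth of the strain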
Conditions: growth OD

Measured: normalized growth

NCC(CC(=O)O)c1ccc(Cl)cc1 (stereo not drawn)
inactive: S. cerevisiae deletion strains, locus YJR075W, strain HOC1, hits give low values 0.991 | S. cerevisiae deletion strains, locus YKL009W, strain mrt4, hits give low values 0.968 | S. cerevisiae deletion strains, locus YKL068W, hits give low values 1.01 | S. cerevisiae deletion strains, locus YKL085W, strain MDH1 (second series), hits give low values 0.991 | S. cerevisiae deletion strains, locus YKL085W, strain MDH1, hits give low values 0.991 | S. cerevisiae deletion strains, locus YKL160W, strain elf1, hits give low values 1.01 | S. cerevisiae deletion strains, locus YKR001C, strain vps1, hits give low values 0.974 | S. cerevisiae deletion strains, locus YKR026C, strain gcn3, hits give low values 0.995 | S. cerevisiae deletion strains, locus YKR091W, strain srl3, hits give low values 1 | S. cerevisiae deletion strains, locus YLL001W, strain dnm1, hits give low values 1.03 | S. cerevisiae deletion strains, locus YLL026W, hits give low values 1.01 | S. cerevisiae deletion strains, locus YLL041C, strain sdh2, hits give low values 0.993 | S. cerevisiae deletion strains, locus YLR027C, strain aat2, hits give low values 1.01 | S. cerevisiae deletion strains, locus YLR039C, strain RIC1, hits give low values 1.07 | S. cerevisiae deletion strains, locus YLR058C, strain SHM2, hits give low values 1.02 | S. cerevisiae deletion strains, locus YLR102C, strain apc9, hits give low values 0.985 | S. cerevisiae deletion strains, locus YLR113W, strain HOG1, hits give low values 1.05 | S. cerevisiae deletion strains, locus YLR221C, strain rsa3, hits give low values 0.976 | S. cerevisiae deletion strains, locus YLR258W, strain gsy2, hits give low values 0.984 | S. cerevisiae deletion strains, locus YLR262C, strain YPT6 (second series), hits give low values 0.995 | S. cerevisiae deletion strains, locus YLR262C, strain YPT6, hits give low values 1.08 | S. cerevisiae deletion strains, locus YLR268W, strain sec22, hits give low values 1.02 | S. cerevisiae deletion strains, locus YLR320W, strain mms22, hits give low values 0.968 | S. cerevisiae deletion strains, locus YLR330W, strain CHS5, hits give low values 1.02 | S. cerevisiae deletion strains, locus YLR342W, strain FKS1 (second series), hits give low values 1.03 | S. cerevisiae deletion strains, locus YLR342W, strain FKS1, hits give low values 1.03 | S. cerevisiae deletion strains, locus YLR357W, strain rsc2, hits give low values 1 | S. cerevisiae deletion strains, locus YLR370C, strain arc18, hits give low values 0.997 | S. cerevisiae deletion strains, locus YLR371W, strain rom2, hits give low values 0.985 | S. cerevisiae deletion strains, locus YLR384C, strain iki3, hits give low values 1.01 | S. cerevisiae deletion strains, locus YLR418C, strain cdc73, hits give low values 0.979 | S. cerevisiae deletion strains, locus YML016C, strain PPZ1, hits give low values 1.02 | S. cerevisiae deletion strains, locus YML032C, strain rad52, hits give low values 0.987 | S. cerevisiae deletion strains, locus YML120C, strain ndi1, hits give low values 0.999 | S. cerevisiae deletion strains, locus YML124C, strain tub3, hits give low values 0.983 | S. cerevisiae deletion strains, locus YMR058W, strain fet3, hits give low values 1.02 | S. cerevisiae deletion strains, locus YMR078C, strain ctf18, hits give low values 0.99 | S. cerevisiae deletion strains, locus YMR125W, strain sto1, hits give low values 0.97 | S. cerevisiae deletion strains, locus YMR129W, hits give low values 0.999 | S. cerevisiae deletion strains, locus YMR205C, strain PFK2, hits give low values 1.01 | S. cerevisiae deletion strains, locus YMR223W, strain ubp8, hits give low values 1 | S. cerevisiae deletion strains, locus YMR231W, strain pep5, hits give low values 1.01 | S. cerevisiae deletion strains, locus YMR263W, strain SAP30, hits give low values 1.01 | S. cerevisiae deletion strains, locus YMR307W, strain GAS1, hits give low values 1.1 | S. cerevisiae deletion strains, locus YNL067W, strain RPL9B, hits give low values 1 | S. cerevisiae deletion strains, locus YNL071W, strain lat1, hits give low values 0.991 | S. cerevisiae deletion strains, locus YNL128W, strain TEP1, hits give low values 1.01 | S. cerevisiae deletion strains, locus YNL153C, strain GIM3, hits give low values 1.01 | S. cerevisiae deletion strains, locus YNL175C, strain NOP13, hits give low values 0.977 | S. cerevisiae deletion strains, locus YNL183C, strain NPR1, hits give low values 0.993 | S. cerevisiae deletion strains, locus YNL197C, strain WHI3, hits give low values 1.04 | S. cerevisiae deletion strains, locus YNL209W, strain ssb2, hits give low values 0.997 | S. cerevisiae deletion strains, locus YNL224C, strain SQS1, hits give low values 0.993 | S. cerevisiae deletion strains, locus YNL233W, strain BNI4, hits give low values 1.01 | S. cerevisiae deletion strains, locus YNL248C, strain rpa49, hits give low values 0.961 | S. cerevisiae deletion strains, locus YNL250W, strain rad50, hits give low values 0.986 | S. cerevisiae deletion strains, locus YNL271C, strain bni1, hits give low values 0.987 | S. cerevisiae deletion strains, locus YNL298W, strain CLA4, hits give low values 0.984 | S. cerevisiae deletion strains, locus YNL307C, strain MCK1, hits give low values 0.977 | S. cerevisiae deletion strains, locus YNL322C, strain KRE1 (second series), hits give low values 0.985 | S. cerevisiae deletion strains, locus YNR049C, strain mso1, hits give low values 1.01 | S. cerevisiae deletion strains, locus YNR052C, strain pop2, hits give low values 0.979 | S. cerevisiae deletion strains, locus YOL012C, strain htz1 1.49 | S. cerevisiae deletion strains, locus YOL147C, strain pex11, hits give low values 0.984 | S. cerevisiae deletion strains, locus YOR001W, strain rrp6, hits give low values 0.99 | S. cerevisiae deletion strains, locus YOR061W, strain CKA2, hits give low values 1.02 | S. cerevisiae deletion strains, locus YOR069W, strain VPS5, hits give low values 1.01 | S. cerevisiae deletion strains, locus YOR070C, strain gyp1, hits give low values 0.98 | S. cerevisiae deletion strains, locus YOR080W, strain dia2, hits give low values 0.997 | S. cerevisiae deletion strains, locus YOR083W, strain WHI5 (second series), hits give low values 1.04 | S. cerevisiae deletion strains, locus YOR083W, strain WHI5, hits give low values 0.988 | S. cerevisiae deletion strains, locus YOR106W, strain vam3, hits give low values 1.02 | S. cerevisiae deletion strains, locus YOR136W, strain idh2, hits give low values 0.974 | S. cerevisiae deletion strains, locus YOR144C, strain elg1, hits give low values 0.992 | S. cerevisiae deletion strains, locus YOR184W, strain ser1, hits give low values 0.984 | S. cerevisiae deletion strains, locus YOR231W, strain MKK1, hits give low values 1.08 | S. cerevisiae deletion strains, locus YOR265W, strain rbl2, hits give low values 1 | S. cerevisiae deletion strains, locus YOR270C, strain vph1, hits give low values 0.976 | S. cerevisiae deletion strains, locus YOR290C, strain snf2, hits give low values 0.957 | S. cerevisiae deletion strains, locus YOR316C, strain cot1, hits give low values 0.986 | S. cerevisiae deletion strains, locus YPL051W, strain arl3, hits give low values 0.999 | S. cerevisiae deletion strains, locus YPL055C, strain LGE1, hits give low values 1.02 | S. cerevisiae deletion strains, locus YPL078C, strain atp4, hits give low values 1.02 | S. cerevisiae deletion strains, locus YPL106C, strain sse1, hits give low values 0.968 | S. cerevisiae deletion strains, locus YPL240C, strain hsp82, hits give low values 0.992 | S. cerevisiae deletion strains, locus YPL241C, strain CIN2, hits give low values 1.01 and 0.983 | S. cerevisiae deletion strains, locus YPL256C, strain CLN2, hits give low values 1.08 | S. cerevisiae deletion strains, locus YPR119W, strain clb2, hits give low values 0.993 | S. cerevisiae deletion strains, locus YPR141C, strain kar3, hits give low values 0.996 | S. cerevisiae deletion strains, locus YPR163C, strain tif3, hits give low values 0.99 | S. cerevisiae deletion strains, locus YPR167C, strain met16, hits give low values 0.991 | S. cerevisiae deletion strains, strain wtn01, hits give low values 0.992 | S. cerevisiae strains, strain wild type, hits give low values 1.03
